Screening data as filed in PubChem BioAssay.
In the library only some 3.8% were active in any assay of this set; here they are far more common.
MPTP block: inhibitors of mitochondrial permeability transition pore. isolated mouse mitochondria, Ca2+ swelling absorbance, 30 min. inhibition, % at 10 µM. hit rate 1.4% among 360,000. AID 602449;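 active means inhibition of 50% or more, scaled per plate between neutral and stimulator controls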;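 further: 0% = DMSO wells given calcium and 100% = 1 mM EGTA wells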
FAS-TE inh: inhibitors of human fatty acid synthase thioesterase domain; inhibition, % at 15 µM; P49327; recombinant FAS-TE, OMFH fluorogenic substrate, fluorescence endpoint; hit rate 0.67% among 360,000;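 active means compounds whose normalised, plate-corrected inhibition of enzyme fluorescence in the single-dose primary screen is 50% or more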;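 further: 0% = DMSO with enzyme and 100% = substrate without enzyme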
aDG glyco act: increases alpha dystroglycan glycosylation. Pro5-aDG cells, alpha-DG glycosylation AlphaScreen (IIH6); 0% Pro5, 100% B10-LARGE cell signal. activation, % at 10 µM. hit rate 0.22% among 360,000;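 active means activation of at least 8% versus controls, or a plate z-score of at least 8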;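 further: Pro5 are CHO cells carrying HIG-tagged alpha-DG that lacks glycosylation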
CR mimetic SO: caloric restriction mimetics inhibiting age-related superoxide in yeast. S. cerevisiae aged cells, superoxide DHE fluorescence; hits give low values. superoxide response (% of plate mean), % at 10 µM. hit rate 0.18% among 330,000. AID 2690;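 active means superoxide response under a set limit, about three screen SD below normal, cut at about 65% in these data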;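 further: yeast aged for seven days with compound at 30 °C before DHE staining; 100% = average MFI of all compound-treated wells on the plate with controls excluded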
H9c2 protect: myocardial damage modulation in H9c2 cells; H9c2 cardiomyocytes, H2O2 injury protection, ATPLite, 2 h; protection from H2O2 cell death, % at 20 µM; hit rate 0.63% among 360,000; AID 588492;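 active means compounds giving at least 50% protection of heart cells from peroxide-induced death in the single-dose screen, raw or plate-pattern-corrected value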;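 further: 0% = DMSO wells with peroxide and 100% = DMSO wells without peroxide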
Mot1-301 SUMO: inhibitors of SUMOylation pathway: yeast Mot1-301 growth rescue. S. cerevisiae Mot1-301 growth rescue, ATP luminescence, 38.5C; percent above DMSO median, 100 means doubled. growth rescue, % at 18.8 µM. hit rate 1% among 320,000;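 active means every valid replicate shows activation above 250% relative to neutral control wells; inactive means the rest, any valid replicate at or below 250%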;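 further: OY570 slx delta 5 strain wells were the positive control but not used for scaling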
Rh123 counter: mitochondrial membrane potential, counter-screen. isolated mitochondria, Rhodamine 123 fluorescence. shares compounds with MPTP block. hit rate 78% among 5,000. inhibition, % at 10 µM; in the data active means inhibition above about 22%;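 further: 0% = DMSO vehicle and 100% = positive control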
MPTP abs DR: dose response confirmation of mitochondrial permeability transition pore inhibitors | isolated mitochondria swelling, absorbance | hit rate 58% among 780 | IC50, µM | AID 651561 | shares compounds with MPTP block; in the data active means IC50 below about 20 µM
MPTP cs DR: active in counter-screen for permeability transition pore inhibitors | shares compounds with MPTP block | isolated mitochondria counterscreen, fluorescence read-out | IC50, µM | hit rate 49% among 780; in the data active means IC50 below about 80 µM
Numbers without * were called inactive; i = inactive; . = no result given; + = active, no number.

SMILES	MPTP block	FAS-TE inh	aDG glyco act	CR mimetic SO	H9c2 protect	Mot1-301 SUMO	Rh123 counter	others
COc1ccc(OC)c(NC(=O)Cc2nn(C)c(=O)c3ccccc23)c1	11	-4	2	107	-14	111	.
CCOC(=O)c1cc2c(C)n(-c3ccc(C)cc3)c(C)c2ccc1=O	82*	-4	2	91	-22	-8	35*
CCOC(=O)C1CCN(C(=O)Nc2cc(Cl)cc(Cl)c2)CC1	78*	14	0	100	-7	14	92*
Cc1nonc1NC(=O)CSc1nc(CCC2CCCC2)nc2ccccc12	66*	32	0	109	-10	14	82*
COc1cccc(OCC(O)CN2CCC(CN3C(=O)c4cccc5cccc(c45)C3=O)CC2)c1 (stereo not given)	72*	-7	2	113	2	2	50*
Cc1nc2c(Br)cc(Br)cc2cc1O	99*	-10	0	103	-21	-10	97*
Cc1cccc(C)c1OC(=O)C(c1ccccc1)c1ccccc1	1	49	0	118	-12	-20	.
Cn1c(SCC(=O)NCCC2=CCCCC2)nnc1C(F)(F)F	1	0	0	.	4	.	.
O=C(Nc1cc(Cl)cc(Cl)c1)N1CCCC1	98*	-3	0	109	-10	-9	93*
Cc1ccccc1C(=O)NNC(=S)NC(=O)c1ccc(Cl)cc1Cl	76*	-4	0	241	26	-7	5
CCOC(=O)c1cn[nH]c1NC(=S)Nc1ccc(Cl)cc1	66*	-147	0	105	-13	10	65*
O=C(CN1C(=O)NC2(CCc3ccccc32)C1=O)c1cccs1 (stereo not given)	0	-5	0	103	3	13	.
CCc1ccc(CN2CCC(Oc3ccc(C(=O)N4CCCC4)cc3)CC2)cc1	0	-1	0	96	-3	12	.
COc1ccc(CNS(=O)(=O)c2ccc3c(c2)CC(C)N3C(=O)C2CC2)cc1 (stereo not given)	99*	2	0	105	-13	-12	88*
Cc1ccc(/C=N/N2C(=S)SC(C)(C)C2N(O)C(=O)Nc2ccc([N+](=O)[O-])cc2)cc1 (stereo not given)	91*	-162	0	106	-20	-4	87*
Cc1cc(/C=C2\C(=N)N3N=C(c4ccco4)SC3=NC2=O)c(C)n1Cc1ccccc1	46	18	0	112	-3	-1	.
CCN1C=C(C(=O)c2ccccc2)C(=O)CC1	1	-6	0	.	7	.	.
CN1C(=O)C(N=Nc2ccc([N+](=O)[O-])cc2)SC1=S (stereo not given)	112*	0	0	.	-10	.	69*
COC(=O)c1sccc1N/N=C/c1cccc(Oc2ccccc2)c1	64*	31	0	87	0	-7	-8	MPTP abs DR=i;MPTP cs DR=>80
S=C(NCc1ccco1)Nc1ccc(Oc2ccc(Cl)cc2)cc1	73*	31	0	114	-7	53	90*
CC1CCCCN1C(=O)Cn1cnc2c1c(=O)n(C)c(=O)n2C (stereo not given)	0	-7	0	97	5	-13	.
COc1ccc(Nc2nnc(C)c3ccccc23)cc1C(N)=O	-2	-10	0	107	11	-16	.
CC1CCN(C(=O)CSc2nc3ccccc3c(=O)[nH]2)CC1	-2	-7	0	98	44	2	.
CCN(CCCNC(=O)C1c2ccccc2C(=O)N(CCOC)C1c1ccc(F)cc1)Cc1ccccc1 (stereo not given)	-3	-2	0	104	6	-1	.
CS(=O)(=O)N(CC(=O)N1CCOCC1)c1cc(Cl)ccc1Cl	-1	-6	0	113	-1	5	.
SMILES	MPTP block	FAS-TE inh	aDG glyco act	CR mimetic SO	H9c2 protect	Mot1-301 SUMO	Rh123 counter	others
COC(=O)c1ccc(/C(O)=C(\C#N)c2nc3ccccc3s2)cc1	74*	-1	0	106	-12	65	53*
CN1CCN(S(=O)(=O)c2cccc(C(=O)Nc3cccc([N+](=O)[O-])c3)c2)CC1	4	3	0	101	4	-11	.
CC1=[N+](C)c2c(ccc3cccnc23)C1(C)C	95*	-11	3	.	-30	.	82*
ClC(Cl)c1nnc(-c2ccccc2)c(-c2c[nH]c3ccccc23)n1	52*	-12	0	107	-7	12	47*
Cn1cc(/C=N/NC(=O)c2cc3cc(Br)ccc3o2)c2ccccc21	2	-6	0	93	19	7	.
COc1ccc(NC(=O)CNC(=O)Cn2c(C)cc3ccccc3c2=O)cc1OC	70*	-5	0	101	-14	7	24*
COc1ccc([C@@H]2C[C@H]3[C@@H](CN2S(=O)(=O)c2ccccc2)C(=O)C[C@@H](c2ccccc2)N3S(=O)(=O)c2ccc(C)cc2)cc1	0	27	0	.	-19	.	.
N#Cc1ccccc1S(=O)(=O)N1CCN(C(=O)CN2CCCC2c2cccs2)CC1 (stereo not given)	-1	4	0	111	1	-4	.
COCc1nnc(NS(=O)(=O)c2ccc(OC)cc2)s1	0	-7	0	.	5	.	.
O=C(N/N=C/c1ccccc1Cl)c1[nH]c2ccc(Br)cc2c1-c1ccccc1	82*	41	0	113	-7	2	88*
O=C(NCc1ccccc1)c1ccc[n+]([O-])c1	0	-7	0	105	2	24	.
COc1ccc(NN=Nc2nc3c([nH]2)c(=O)n(C)c(=O)n3C)cc1	15	-11	0	92	4	-3	.
CC(NC(=S)Nc1cccc(C(F)(F)F)c1)C(C)(C)C (stereo not given)	94*	21	1	108	-25	-11	95*
COc1ccc(CNCC(O)(c2ccc(F)cc2)c2ccc(F)cc2)cc1	73*	12	0	103	-13	-15	16	MPTP abs DR=6.6*;MPTP cs DR=20*
O=C(NC(NC(=S)Nc1ccccc1)C(Cl)(Cl)Cl)c1cccc(Cl)c1 (stereo not given)	96*	25	3	105	-20	13	77*
COc1ccccc1CNC(=O)CCC(=O)Nc1nnc(C)s1	-2	-4	0	113	26	-8	.
CCCSc1nsc(NC(=O)Nc2ccc(F)cc2F)n1	97*	8	0	110	-17	-23	85*
O=C(NCc1nc(-c2ccc(C(F)(F)F)cc2)no1)Nc1cc(Cl)cc(Cl)c1	84*	32	0	121	-16	-23	70*
CNCc1ccccc1Sc1ccc(OC)cc1	10	-5	1	94	-11	-15	.
COc1ccc(CN(C)C(=O)c2ccc3ccccc3n2)cc1F	-2	0	0	96	-1	-6	.
